Outcome and AC50 data for 7 compounds are collected here from PubChem BioAssay (EPA / NIEHS).

Active and inactive are the calls of the source. How the source made its calls: active means hit-call score of the fitted dose curve at least 0.9, where 1 is the maximum; inactive means score below 0.9.

Read-out in test [1]: Thrombomodulin, THBD (gene 7056)
Nature of the test: BSK_CASM3C_Thrombomodulin: BioMAP Diversity Plus: CASM3C Assay for Thrombomodulin Biomarker Activity (AID 2283051).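 Further: thrombomodulin protein level measured by ELISA 24 h after dosing.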 Conditions: primary human coronary artery smooth muscle cells; actives raise or lower the signal.

Read-out in test [2]: Tissue Factor, F3 (gene 2152)
Nature of the test: BSK_CASM3C_TissueFactor: BioMAP Diversity Plus: CASM3C Assay for Tissue Factor Biomarker Activity (AID 2283052).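 Further: cell surface tissue factor protein level read by ELISA.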 Conditions: primary human coronary artery smooth muscle cells; actives raise or lower the signal.

Read-out in test [3]: Interferon-gamma inducible Protein 10 (IP10), CXCL10 (gene 3627)
Nature of the test: BSK_hDFCGF_IP10: BioMAP Diversity Plus: hDFCGF Assay for Interferon-gamma inducible Protein 10 (IP10) Biomarker Activity (AID 2283053). Conditions: primary human foreskin fibroblasts; actives raise or lower the signal. In a few lines: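 Chemical-treated human skin fibroblasts (primary) were sampled at 24 h for IP-10 by ELISA. Both increases and decreases relative to DMSO were scored.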

Read-out in test [4]: Urokinase-type plasminogen activator receptor (uPAR), PLAUR (gene 5329)
Nature of the test: BSK_CASM3C_uPAR: BioMAP Diversity Plus: CASM3C Assay for Urokinase-type plasminogen activator receptor (uPAR) Biomarker Activity (AID 2283054).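 Further: cell-surface uPAR protein level quantified by ELISA.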 The note with it: primary human coronary artery smooth muscle cells; actives raise or lower the signal.

Read-out in test [5]: Vascular cell adhesion molecule 1 (VCAM1), VCAM1 (gene 7412)
As to the kind of experiment: BSK_CASM3C_VCAM1: BioMAP Diversity Plus: CASM3C Assay for Vascular cell adhesion molecule 1 (VCAM1) Biomarker Activity (AID 2283055).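 Further: VCAM-1 protein level quantified by ELISA on the cells.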 Conditions: primary human coronary artery smooth muscle cells; actives raise or lower the signal.

Read-out in test [6]: Collagen III, COL3A1 (gene 1281)
As to the kind of experiment: BSK_hDFCGF_CollagenIII: BioMAP Diversity Plus: hDFCGF Assay for Collagen III Biomarker Activity (AID 2283056). Conditions: primary human foreskin fibroblasts; actives raise or lower the signal. In short, it runs like this:
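Human foreskin fibroblast primary cultures sampled 24 h after dosing; Collagen III quantified by ELISA. Signal fitted bidirectionally against DMSO baseline.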

Read-out in test [7]: Epidermal growth factor receptor (EGFR), EGFR (gene 1956)
Nature of the test: BSK_hDFCGF_EGFR: BioMAP Diversity Plus: hDFCGF Assay for Epidermal growth factor receptor (EGFR) Biomarker Activity (AID 2283057). The note with it: primary human foreskin fibroblasts; actives raise or lower the signal. In short, it runs like this:
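Cell-based multiplexed assay in primary human foreskin fibroblasts. EGFR is read by ELISA 24 h after treatment and compared with DMSO controls.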

Read-out in test [8]: Interleukin-8 (IL8), CXCL8 (gene 3576)
As to the kind of experiment: BSK_hDFCGF_IL8: BioMAP Diversity Plus: hDFCGF Assay for Interleukin-8 (IL8) Biomarker Activity (AID 2283058). The note with it: primary human foreskin fibroblasts; actives raise or lower the signal. In a few lines:
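Primary human foreskin fibroblasts (hDFCGF system) dosed with chemical; IL-8 measured by ELISA 24 hours later. Bidirectional curve fitting relative to DMSO baseline; cytotoxicity tracked in parallel cultures by SRB total protein staining.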

A short description of test [9]: BSK_hDFCGF_Proliferation: Cell Proliferation Assessment in the BioMAP Diversity Plus: hDFCGF Assay (AID 2283059).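 Further: curves fitted for both rise and fall of signal versus DMSO baseline.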 Conditions: primary human foreskin fibroblasts. In short, it runs like this:
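Total protein read at 560 nm after 0.1% SRB staining of TCA-fixed human skin fibroblasts, […]. Activity is fitted in both directions relative to DMSO as baseline.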

Read-out in test [10]: Macrophage colony-stimulating factor (MCSF), CSF1 (gene 1435)
As to the kind of experiment: BSK_hDFCGF_MCSF: BioMAP Diversity Plus: hDFCGF Assay for Macrophage colony-stimulating factor (MCSF) Biomarker Activity (AID 2283060). Conditions: primary human foreskin fibroblasts; actives raise or lower the signal. In short, it runs like this: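 Human foreskin fibroblast primary cultures; M-CSF measured by ELISA 24 hours after chemical dosing. Bidirectional fitting relative to DMSO, with overt cytotoxicity tracked by parallel SRB total-protein staining (0.1% SRB, 10% TCA fixation, 560 nm).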

A short description of test [11]: BSK_hDFCGF_SRB: Viability Assessment in the BioMAP Diversity Plus: hDFCGF Assay (AID 2283061).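 Further: cells exposed to compound for 24 h before the read.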 Conditions: primary human foreskin fibroblasts. In short, it runs like this:
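Human foreskin fibroblasts in 96-well plates were treated 24 h. Total protein was measured by 0.1% SRB staining after 10% TCA fixation, read at 560 nm. Data were fitted bidirectionally against DMSO.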

Read-out in test [12]: TIMP metallopeptidase inhibitor 1 (TIMP1), TIMP1 (gene 7076)
Nature of the test: BSK_hDFCGF_TIMP1: BioMAP Diversity Plus: hDFCGF Assay for TIMP metallopeptidase inhibitor 1 (TIMP1) Biomarker Activity (AID 2283062). The note with it: primary human foreskin fibroblasts; actives raise or lower the signal. In a few lines:
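Human foreskin fibroblast primary cultures dosed for 24 h; secreted/surface TIMP-1 quantified by ELISA. Bidirectional curve fitting against DMSO baseline; cytotoxicity tracked in parallel cultures by SRB total-protein staining.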

Read-out in test [13]: Monokine induced gamma interferon (MIG), CXCL9 (gene 4283)
As to the kind of experiment: BSK_hDFCGF_MIG: BioMAP Diversity Plus: hDFCGF Assay for Monokine induced gamma interferon (MIG) Biomarker Activity (AID 2283063). Conditions: primary human foreskin fibroblasts; actives raise or lower the signal. In short, it runs like this:
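MIG/CXCL9 measured by ELISA 24 h after dosing primary human skin fibroblasts. Activity fitted in both directions against DMSO controls. Cytotoxicity was checked in parallel cultures by SRB staining read at 560 nm.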

Read-out in test [14]: Matrix Metallopeptidase 1 (MMP1), MMP1 (gene 4312)
As to the kind of experiment: BSK_hDFCGF_MMP1: BioMAP Diversity Plus: hDFCGF Assay for Matrix Metallopeptidase 1 (MMP1) Biomarker Activity (AID 2283064). Conditions: primary human foreskin fibroblasts; actives raise or lower the signal. In short, it runs like this:
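Human foreskin fibroblasts exposed to chemical for 24 h; MMP1 detected by ELISA, with DMSO as baseline for bidirectional fitting.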

Read-out in test [15]: Vascular cell adhesion molecule 1 (VCAM1), VCAM1 (gene 7412)
As to the kind of experiment: BSK_hDFCGF_VCAM1: BioMAP Diversity Plus: hDFCGF Assay for Vascular cell adhesion molecule 1 (VCAM1) Biomarker Activity (AID 2283065).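 On AC50: VCAM-1 protein level quantified by ELISA after 24 h chemical exposure.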 Conditions: primary human foreskin fibroblasts; actives raise or lower the signal. In a few lines: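 Human foreskin fibroblast primary cells dosed with chemical, VCAM-1 measured by ELISA at 24 h. Bidirectional curve fitting relative to DMSO as negative control/baseline.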

Read-out in test [16]: Plasminogen activator inhibitor-1 (PAI1), SERPINE1 (gene 5054)
As to the kind of experiment: BSK_hDFCGF_PAI1: BioMAP Diversity Plus: hDFCGF Assay for Plasminogen activator inhibitor-1 (PAI1) Biomarker Activity (AID 2283066). The note with it: primary human foreskin fibroblasts; actives raise or lower the signal. In short, it runs like this:
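Human skin fibroblast cultures receive chemical for 24 h before PAI-1 is measured by ELISA; signal changes are fitted bidirectionally against DMSO-treated wells.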

Read-out in test [17]: Intercellular Adhesion Molecule 1 (ICAM1), ICAM1 (gene 3383)
As to the kind of experiment: BSK_KF3CT_ICAM1: BioMAP Diversity Plus: KF3CT Assay for Intercellular Adhesion Molecule 1 (ICAM1) Biomarker Activity (AID 2283067). The note with it: primary human keratinocytes with fibroblasts; actives raise or lower the signal. In a few lines: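 Human keratinocyte–foreskin fibroblast co-culture was treated for 24 h. Cell-surface ICAM-1 was quantified by ELISA, fitted bidirectionally relative to DMSO. Cytotoxicity was checked in parallel cultures by SRB total-protein staining.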

Read-out in test [18]: Interferon-gamma inducible Protein 10 (IP10), CXCL10 (gene 3627)
As to the kind of experiment: BSK_KF3CT_IP10: BioMAP Diversity Plus: KF3CT Assay for Interferon-gamma inducible Protein 10 (IP10) Biomarker Activity (AID 2283068). Conditions: primary human keratinocytes with fibroblasts; actives raise or lower the signal. In a few lines: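 Human keratinocyte plus foreskin fibroblast primary co-culture exposed to test chemical for 24 h; IP-10 measured by ELISA. Concentration-response fitted bidirectionally against DMSO control as baseline.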

Test [19] can be described thus: BSK_KF3CT_SRB: Viability Assessment in the BioMAP Diversity Plus: KF3CT Assay (AID 2283069).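 Further: read 24 h after compound addition; fitted for both signal gain and loss against DMSO baseline.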 Conditions: primary human keratinocytes with fibroblasts. In short, it runs like this:
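Overt cytotoxicity is assessed as total protein by sulforhodamine B staining in parallel human skin co-cultures at 24 h after dosing. DMSO serves as negative control and baseline.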

Read-out in test [20]: Interleukin-1 alpha (IL1a), IL1A (gene 3552)
As to the kind of experiment: BSK_KF3CT_IL1a: BioMAP Diversity Plus: KF3CT Assay for Interleukin-1 alpha (IL1a) Biomarker Activity (AID 2283070). The note with it: primary human keratinocytes with fibroblasts; actives raise or lower the signal. In short, it runs like this: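 Readout is IL-1a level by ELISA, compared bidirectionally with DMSO as baseline. Cells: human keratinocytes co-cultured with foreskin fibroblasts, harvested 24 h post-dose.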

Take `CCCCN(CCCC)C(=S)[S-].CCCCN(CCCC)C(=S)[S-].[Ni+2]`: the outcome in test [1], in [2], in test [3], in [4], in [5] and in [6] was inactive. Also, the result in test [7], in test [8], in test [9], in test [10], in [11] and in test [12] was inactive. Moreover, the result in test [13], in test [14], in [15], in test [16], in test [17] and in test [18] was inactive. Also, the result in test [19] and in test [20] was inactive.

Broadly, the AC50 is the concentration giving half of the maximal activity seen. Regarding `Oc1cc(Cl)c(Cl)cc1Cl`, the outcome in test [2], in [4], in test [5], in [7], in [8] and in test [10] was inactive. The result in test [12], in test [13], in test [14], in [17], in [18] and in test [19] was inactive. In test [20], the result was inactive. In addition, the AC50 in test [3] was 20 µM (active); in test [6], 27.7 µM (active); in [9], 15.2 µM (active); in test [11], 31.8 µM (active); in test [15] it was 7.54 µM (active); in [16], 34 µM (active).

Consider `Cc1c([N+](=O)[O-])c(C)c([N+](=O)[O-])c(C(C)(C)C)c1[N+](=O)[O-]`, for which the outcome in test [1], in test [2], in test [3], in test [4], in [5] and in test [6] was inactive. The result in test [7], in test [8], in [10], in test [11], in [12] and in [13] was inactive. Besides, the result in [14], in test [15], in test [17], in test [19] and in test [20] was inactive. The values for the AC50 in [9], in test [16] and in [18] were 31.4 µM (active), 29.5 µM (active) and 32.4 µM (active), respectively.

With `CCCCCCCCCCCCN(C)C`, the outcome in [1], in test [2], in test [3], in [4], in [5] and in [6] was inactive. For the same compound, the outcome in test [7], in [8], in test [9], in test [10], in test [11] and in [12] was inactive. Besides, the result in [13], in test [14], in test [15], in test [16], in test [17] and in test [18] was inactive. The result in test [19] and in test [20] was inactive.

For the compound `CC(C)(COCC1CO1)COCC1CO1` (centres undefined), the outcome in [1], in test [2], in test [3], in test [4], in [5] and in test [6] was inactive. Also, the result in test [7], in test [8], in test [10], in test [11], in [12] and in [13] was inactive. Moreover, the outcome in test [14], in test [15], in [16], in test [17], in test [18] and in test [19] was inactive. For the same compound, the result in test [20] was inactive. In addition, in [9], the AC50 was 20 µM (active).

For the compound `O=C(O)COc1cc(Cl)c(Cl)cc1Cl`, the outcome in test [1], in test [3], in test [4], in test [5], in test [6] and in test [7] was inactive. In addition, the result in test [8], in [9], in test [10], in test [11], in test [12] and in [13] was inactive. Also, the result in test [14], in test [15], in test [16], in test [17], in [18] and in [19] was inactive. The result in [20] was inactive. Further, in [2], the AC50 is 5.98 µM (active).

Consider `Cc1ccccc1OP(=O)(Oc1ccccc1C)Oc1ccccc1C`, for which the result in test [1], in test [2], in [6], in test [8] and in test [17] was inactive. In addition, the concentration at half-maximal activity (AC50) is 11.2 µM (active) in [3]; 20 µM (active) in [4]; 32.4 µM (active) in [5]; 11.8 µM (active) in test [7]; 4.26 µM (active) in [9]; 7.75 µM (active) in test [10]. Besides, the AC50 in [11] is 8.28 µM (active); in test [12] it was 11.7 µM (active); in test [13], 12.8 µM (active); in [14], 12.7 µM (active); in [15], 6.18 µM (active); in test [16], 6.03 µM (active). The AC50 in test [18] is 14.7 µM (active); in test [19] it was 20 µM (active); in test [20] it was 11.3 µM (active).
